Records with an inconclusive call do not appear. Entries that show only a call come without a potency. The source made the active and inactive calls. Calls come from the whole dose curve; as a rule, active = well fitted curve in the direction sought with a large enough effect; inconclusive = small, poorly fitted or top-dose-only effect, or another doubt; inactive = no such curve, though single readings can be large; an effect the other way counts as inactive or inconclusive.
Experiments:
[1] = target: Calcium and integrin-binding protein 1 (Homo sapiens) (UniProt Q99828); assay: Primary qHTS for Identification of Calcium Integrin Binding Protein 1 (CIB1) Competitor (AID 1508620); conditions: CIB1-GST / FITC-alphaIIb peptide fluorescence polarization; series mostly up to 57.7 µM;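 note: GST tagged CIB1 binding a fluorescein labelled alphaIIb integrin peptide tracer; top concentration of the series differs between compounds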
Chain of Calcium and integrin-binding protein 1 (Homo sapiens) (Q99828 whole entry, looked up): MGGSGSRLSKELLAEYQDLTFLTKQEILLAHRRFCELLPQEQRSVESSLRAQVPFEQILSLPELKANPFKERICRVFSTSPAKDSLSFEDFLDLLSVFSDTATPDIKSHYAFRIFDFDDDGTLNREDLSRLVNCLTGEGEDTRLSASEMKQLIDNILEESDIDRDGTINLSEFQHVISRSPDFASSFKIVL
Outline: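 Fluorescence polarization competition: CIB1-GST (1 uM final) preincubated with compound 15 min at room temperature, then FITC-labeled alphaIIb peptide (100 nM final) added for another 15 min. Polarization read at Ex 480/Em 540.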

[2] = Primary qHTS for small molecule stabilizers of the endoplasmic reticulum resident proteome: Secreted ER Calcium Modulated Protein (SERCaMP) assay (AID 1508630); conditions: SH-SY5Y GLuc-SERCaMP (Gaussia luciferase released on ER calcium loss) secretion, thapsigargin, luminescence; series mostly up to 38.4 µM
Outline: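 GLuc-SERCaMP-expressing SH-SY5Y cells, pretreated 16 h with compound, are challenged with thapsigargin to empty ER calcium stores; after 4 h, coelenterazine is added directly to the medium and luminescence is imaged.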

| SMILES | Potency [1] | outcome [2] |
| --- | --- | --- |
| CN[C@@H]1C[C@H]2O[C@@](C)([C@H]1OC)n1c3ccccc3c3c4c(c5c6ccccc6n2c5c31)C(=O)N[C@H]4O | inactive | inactive |
| CC(C)[C@H](CO)Nc1nc(Nc2cccc(Cl)c2)c2ncn(C(C)C)c2n1 | inactive | inactive |
| O=C(O)c1ccc(Nc2ncc3c(n2)-c2ccc(Cl)cc2C(c2c(F)cccc2F)=NC3)cc1 | inactive | inactive |
| CCc1cnn2c(NCc3ccc[n+]([O-])c3)cc(N3CCCC[C@@H]3CCO)nc12 | inactive | inactive |
| CCCNS(=O)(=O)Nc1ncnc(OCCOc2ncc(Br)cn2)c1-c1ccc(Br)cc1 | inactive | inactive |
| C[C@@]12C[C@@]3(O)O[C@@H](O1)[C@]1(COC(=O)c4ccccc4)[C@@H]3C[C@@]12O[C@@H]1O[C@H](CO)[C@@H](O)[C@H](O)[C@@H]1O | inactive | inactive |
| O=C(O)C[C@H](O)C[C@H](O)C=Cc1c(C2CC2)nc2ccccc2c1-c1ccc(F)cc1 | inactive | inactive |
| Cc1onc(-c2ccccc2)c1C(=O)N[C@@H]1C(=O)N2[C@@H](C(=O)O)C(C)(C)S[C@@H]12 | inactive | inactive |
| COc1cc2c(cc1OC)[C@@H]1C(=O)c3ccc4c(c3O[C@@H]1CO2)C=CC(C)(C)O4 | inactive | inactive |
| CS(=O)(=O)N1CCc2c(-c3cnc(N)nc3)nc(N3CCOCC3)nc21 | inactive | inactive |
| C=CCNc1c(O)cc2c(O)c1C[C@@H](C)C[C@H](OC)[C@@H](O)[C@@H](C)C=C(C)[C@H](OC(N)=O)[C@@H](OC)C=CC=C(C)C(=O)N2 | inactive | inactive |
| CC[C@H](CC[C@@H](C)[C@H]1CC[C@H]2[C@@H]3CC=C4C[C@@H](O)CC[C@]4(C)[C@@H]3CC[C@]12C)C(C)C | inactive | inactive |
| Cc1ncc(-c2ccnc(Nc3ccc(S(C)(=O)=O)cc3)n2)n1C(C)C | inactive | inactive |
| CCOc1cc2ncc(C#N)c(Nc3ccc(OCc4ccccn4)c(Cl)c3)c2cc1NC(=O)C=CCN(C)C | inactive | inactive |
| CC(=O)OCC(=O)[C@@]12N=C(C)O[C@H]1C[C@H]1[C@@H]3CCC4=CC(=O)C=C[C@]4(C)[C@@H]3[C@@H](O)C[C@@]12C | inactive | inactive |
| COC1=C2C[C@@H](C)C[C@H](OC)[C@@H](O)[C@@H](C)C=C(C)[C@H](OC(N)=O)[C@@H](OC)C=CC=C(C)C(=O)NC(=CC1=O)C2=O | inactive | inactive |
| N#CNC(=NCCCCCCOc1ccc(Cl)cc1)Nc1ccncc1 | inactive | inactive |
| C[C@H](NCc1ccc(OCc2cccc(F)c2)cc1)C(N)=O | inactive | inactive |
| CCOC(=O)N1CCN([N+]([O-])=NOc2ccc([N+](=O)[O-])cc2C#N)CC1 | inactive | inactive |
| CC(Cc1ccc(O)c(O)c1)(NN)C(=O)O (configuration not stated) | inactive | inactive |

| SMILES | Potency [1] | outcome [2] |
| --- | --- | --- |
| NC(=NCCCCCCN=C(N)N=C(N)Nc1ccc(Cl)cc1)N=C(N)Nc1ccc(Cl)cc1 | inactive | inactive |
| NC[C@H]1O[C@H](O[C@H]2[C@@H](O)[C@@H](O[C@H]3O[C@H](CO)[C@@H](O)[C@H](N)[C@@H]3O)[C@H](N)C[C@@H]2N)[C@H](N)C[C@H]1O | inactive | inactive |
| COc1cc(C)c(Sc2cnc(NC(=O)c3ccc(CNC(C)C(C)(C)C)cc3)s2)cc1C(=O)N1CCN(C(C)=O)CC1 (configuration not stated) | inactive | inactive |
| O=C(CN1C(=O)C2(CCCC2)NC[C@H]1c1cc(F)cc(F)c1)Nc1ccc2c(c1)C[C@@]1(C2)C(=O)Nc2ncccc21 | inactive | inactive |
| COc1cc([C@@H]2c3cc4c(cc3[C@H](O)[C@H]3COC(=O)[C@@H]23)OCO4)cc(OC)c1OC | inactive | inactive |
| CCOc1cc2c(c(F)c1OCC)C(=N)N(CC(=O)c1cc(N3CCOCC3)c(OC)c(C(C)(C)C)c1)C2 | inactive | inactive |
| O=C(Nc1cc2cc[nH]c2cn1)c1ccccc1 | inactive | inactive |
| Nc1nc2c(c(=O)[nH]1)N(C=O)[C@H](CNc1ccc(C(=O)N[C@@H](CCC(=O)O)C(=O)O)cc1)CN2 | inactive | inactive |
| OCC(O)C(O)C(O)CO (configuration not stated) | inactive | inactive |
| CC(C)(O)Cn1c(NC(=O)c2ccc(-c3cn[nH]c3)s2)nc2cc(CN3CCOCC3)ccc21 | inactive | inactive |
| Cc1cnc(Nc2ccc(N3CCN(C)CC3)cc2)nc1Nc1cccc(S(=O)(=O)NC(C)(C)C)c1 | inactive | inactive |
| COc1cc(OC)cc(-c2ccc3ncc4ccc(=O)n(-c5ccc(N6CCNCC6)c(C(F)(F)F)c5)c4c3c2)c1 | inactive | inactive |
| COc1cccc2c1C(=O)c1c(O)c3c(c(O)c1C2=O)C[C@@](O)(C(=O)CO)C[C@@H]3O[C@H]1C[C@H](N)[C@@H](O)[C@H](C)O1 |  | inactive |
| CC1(C)CC(O)CC(C)(C)N1[O] |  | inactive |
| FC(F)(F)c1ccc(Nc2nc3ccc(Oc4ccnc(-c5ncc(C(F)(F)F)[nH]5)c4)cc3[nH]2)cc1 | inactive | inactive |
| CN(C)CC(=O)N1CCC(c2ccc(NC(=O)c3ncc(C#N)[nH]3)c(C3=CCCCC3)c2)CC1 | inactive | inactive |
| CC(O)(C#Cc1ccc2c(c1)N(c1nc(N)ncc1Cl)CC2)c1nccs1 (configuration not stated) | inactive | inactive |
| CC(=O)O[C@]1(C(C)=O)CC[C@H]2[C@@H]3C=C(C)C4=CC(=O)CC[C@]4(C)[C@@H]3CC[C@@]21C |  | inactive |
| NC(=O)N1CCC(CC(=O)N2CCC([C@H]3c4ncc(Br)cc4CCc4cc(Cl)cc(Br)c43)CC2)CC1 | inactive | inactive |
| COc1ccc(S(=O)(=O)Nc2cc(-c3c(O)ccc4ccccc34)c(O)c3ccccc23)cc1 | inactive | inactive |

Source: PubChem BioAssay (NCATS)
